Compounds with a hit are over-represented: about 6.9% of the library has one in this group of screens.
Vif-A3G inh – blocks the Vif interaction with human APOBEC3G | Q9HC16 | 410,000 tested, 0.076% active | HeLa A3G-eYFP + Vif (tagged APOBEC3G with the HIV-1 protein that degrades it), YFP fluorescence, overnight | Potency, µM (top dose mostly 46.1 µM), for the others: at the top dose activity, negative = active, actives largely listed as inhibitors; also: potency is read from the fitted curve at half-maximal effect; % is scaled to controls: 0 for no effect and ±100 for the full control effect; nearly all actives have a fitted effect of over 60% in size
Target sequence (Q9HC16 whole entry, looked up): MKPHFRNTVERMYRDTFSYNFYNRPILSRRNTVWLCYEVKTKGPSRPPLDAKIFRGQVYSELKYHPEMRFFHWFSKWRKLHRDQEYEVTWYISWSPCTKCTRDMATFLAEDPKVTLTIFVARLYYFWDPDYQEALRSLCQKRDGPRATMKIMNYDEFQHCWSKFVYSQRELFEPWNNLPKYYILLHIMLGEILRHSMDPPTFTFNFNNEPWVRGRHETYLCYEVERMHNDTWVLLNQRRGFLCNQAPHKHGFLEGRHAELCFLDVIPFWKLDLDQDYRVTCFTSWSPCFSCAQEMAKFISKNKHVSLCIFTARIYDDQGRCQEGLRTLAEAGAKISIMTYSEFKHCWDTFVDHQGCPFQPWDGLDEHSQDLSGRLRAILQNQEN
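Read-out is eYFP fluorescence (Ex 488/Em 500-530) from Vif-expressing HeLa A3G-eYFP cells; more signal means A3G escaped Vif-mediated degradation. Cells plated overnight, compound pinned in, incubated overnight at 37 deg C.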
Vif-A3F inh – blocks the Vif interaction with APOBEC3F | 390,000 tested, 0.2% active | HeLa A3F-eYFP + Vif (tagged APOBEC3F with the HIV-1 protein that degrades it), YFP fluorescence increase | AID 602313 | Potency, µM (top dose mostly 46.1 µM), for the others: at the highest dose activity, negative = active; also: potency is read from the fitted curve at half-maximal effect; % of control where 0% means no effect; nearly all actives have a fitted effect of over 65% in size
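HeLa cells stably expressing A3F-eYFP plus Vif, plated and incubated overnight at 37 deg C, then exposed to compounds overnight at 37 deg C. Blocked degradation read as raised yellow fluorescence (Ex 488/Em 500-530).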
MCF10A rereplic – DNA re-replication induction in MCF 10a cells | Potency, µM (series often up to 46.1 µM), for inactives: at the top dose activity, positive = re-replication, usual class: activators | 350,000 tested, 2.9% active | MCF 10A DNA re-replication, Hoechst nuclear intensity, 48 h | AID 624296; also: potency is read from the fitted curve at half-maximal effect; % of control where 0% means no effect; nearly all actives have a fitted effect of over 50% in size
IL-1B inflam inh – inhibitors of inflammasome signaling (IL-1 beta secretion). THP-1 LPS/ATP IL-1B secretion, AlphaLISA, 16 h; active compounds read low. activity change, % at 57.5 µM. 360,000 tested, 4.7% active. AID 743279; in the data active = activity change below about -50%; inconclusive = mostly about -30% to -49%; also: % is scaled to controls: 0 for no effect and ±100 for the full control effect
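Secreted IL-1B measured by AlphaLISA bead assay after 16 h compound exposure of THP-1 cells; compounds (final up to 57.5 uM) added 1 h before LPS (250 ng/mL) and ATP (1.25 mM) stimulation; lower signal means less secretion.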
SW480 rereplic – induces DNA re-replication in SW480 colon adenocarcinoma cells; SW480 DNA re-replication, Hoechst DNA content imaging, 48 h; Potency, µM (titrated, usually from 46.1 µM), for inactives: at the highest dose re-replication activation, most hits filed as activators; 340,000 tested, 1.8% active; AID 624297; also: potency is read from the fitted curve at half-maximal effect; % of control where 0% means no effect; nearly all actives have a fitted effect of over 55% in size
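250 cells/well; 23 nL cpd via pin tool; 48 hr, 37 C, 5% CO2; Hoechst 40 min; imager read of total nuclear intensity, ex 405/em 500-530 nm.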
Giardia killer – Giardia lamblia killing. Giardia lamblia trophozoite viability. activity change, % at 7.66 µM, hits read low. 340,000 tested, 0.15% active; in the data active = activity change below about -80%; inconclusive = between about -30% and that limit;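 also: parasites exposed to compound for two days anaerobically before the ATP read; % is scaled to controls: 0 for no effect and ±100 for the full control effect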
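Luminescence from cellular ATP indicates surviving trophozoites (100 cells/well) following 48 hrs anaerobic compound treatment at 37 deg C; signal develops 15-30 min at room temperature.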
The depositor's hits bear a star; [ ] = another dose, or the depositor's remark. Unless noted, calls follow the shape of the dose curve; as a rule, active = well fitted curve in the direction sought with a large enough effect; inconclusive = small, poorly fitted or top-dose-only effect, or another doubt; inactive = no such curve, though single readings can be large; an effect the other way counts as inactive or inconclusive.

Screening COc1ccc([N+](=O)[O-])cc1COc1cc(C)cc2oc(=O)cc(-c3ccccc3)c12 returned Vif-A3G inh inconclusive, Vif-A3F inh -11.5%, MCF10A rereplic 11.6µM*, IL-1B inflam inh 39.9, SW480 rereplic inconclusive and Giardia killer -5.7.
O=[N+]([O-])c1cccc(Cl)c1N1CCOCC1 was read as Vif-A3G inh -0.4%, Vif-A3F inh -0.9%, MCF10A rereplic -2.1%, IL-1B inflam inh 10.6, SW480 rereplic -9.4% and Giardia killer -4.1.
For Cc1nn(-c2ccccn2)c2c1C(=O)C(Br)CC2 (centres undefined) the results were Vif-A3G inh -0.2%, Vif-A3F inh 11.8%, MCF10A rereplic inconclusive, IL-1B inflam inh -105.8*, SW480 rereplic 21.2% and Giardia killer -4.3.
For c1cnc2ccc3ncccc3c2c1 the results were Vif-A3G inh 2.3%, Vif-A3F inh -0.1%, MCF10A rereplic 1.5%, IL-1B inflam inh -24.5, SW480 rereplic -0.5% and Giardia killer 21.9.
For CCOc1ccccc1N1CC(c2nc3ccccc3n2Cc2c(C)cc(C)cc2C)CC1=O (centres undefined) the results were Vif-A3G inh -27.3% and Vif-A3F inh 12.6µM*.
`CCOc1ccc(-n2c(-c3ccccc3)c[n+]3c2CCCCC3)cc1` gave Vif-A3G inh 8.5%, Vif-A3F inh -0.4%, MCF10A rereplic 2.8%, IL-1B inflam inh -55.8*, SW480 rereplic -14.4% and Giardia killer -7.7.
`NC(=O)[C@@H]1CC2(CC(c3cccc(NC(=O)COc4ccc(Cl)cc4)c3)=NO2)CN1C(=O)COc1ccc(Cl)cc1` (some centres undefined) gave Vif-A3G inh -3.0%, Vif-A3F inh -0.5%, MCF10A rereplic 13.0%, IL-1B inflam inh -54.8*, SW480 rereplic inconclusive and Giardia killer -2.0.
`Cc1ccc(Nc2nc(NCc3ccco3)nc3nccnc23)cc1C` gave Vif-A3G inh -15.1% and Giardia killer 22.7.
For CCOCCCNC(=O)c1c(N)n(-c2ccc3c(c2)OCO3)c2nc3ccccc3nc12 the results were Vif-A3G inh -1.0%, Vif-A3F inh -11.1%, MCF10A rereplic 23.1µM*, IL-1B inflam inh -8.6, SW480 rereplic 9.2µM* and Giardia killer 1.6.
Screening Cc1ccc(Sc2nc(C)c([N+](=O)[O-])c(C)c2C#N)cc1 returned Vif-A3G inh -3.7%, Vif-A3F inh 7.2%, MCF10A rereplic inconclusive, SW480 rereplic -37.4% and Giardia killer 0.3.
Nc1c(Br)cc(/C=C/c2ccnc3ccccc23)cc1Br was read as Vif-A3G inh -4.2%.
For Cc1cc(C[n+]2ncsc2N)c2ncccc2c1 the results were Vif-A3G inh 0.5%, Vif-A3F inh 1.0%, MCF10A rereplic 13.7%, IL-1B inflam inh -12.4, SW480 rereplic 3.8% and Giardia killer -8.8.
`O=C(Nc1ccc(Cl)c(-c2nc3ccccc3o2)c1)c1cccc2c(Cl)cccc12` gave Vif-A3G inh -7.3% and Vif-A3F inh -0.8%.
Screening CC(=O)c1c(C)[nH]c(C(=O)Nc2cccc(C(F)(F)F)c2)c1C returned Vif-A3G inh -2.7%, Vif-A3F inh -1.3%, MCF10A rereplic 3.9%, IL-1B inflam inh -73.4*, SW480 rereplic 8.7% and Giardia killer 20.5.
`COC(=O)c1cc2c(ccn2-c2ccc(F)cc2)n1C(C)C` gave Vif-A3G inh -9.1%, Vif-A3F inh -19.3%, MCF10A rereplic inconclusive, IL-1B inflam inh -0.2, SW480 rereplic 18.5% and Giardia killer 9.9.
Screening COc1ccc(COc2ncnc3ccc(Br)cc23)cc1F returned Vif-A3G inh -8.2%, Vif-A3F inh 8.4%, MCF10A rereplic 1.0%, IL-1B inflam inh -65.0*, SW480 rereplic -0.6% and Giardia killer -14.1.
COc1ccccc1CNc1ccc(-c2nc(-c3ccncc3)no2)cc1[N+](=O)[O-] was read as Vif-A3G inh -0.1% and Vif-A3F inh -7.7%.
`O=C1OC(/C(=C\Nc2cc(Cl)ccc2O)[N+](=O)[O-])c2ccccc21` (centres undefined) gave Vif-A3G inh inconclusive, Vif-A3F inh inconclusive, MCF10A rereplic 14.6µM*, IL-1B inflam inh -170.2*, SW480 rereplic inconclusive and Giardia killer -22.1.
Screening Cc1ccc(NC(=O)/C(=C\c2cccc([N+](=O)[O-])c2)NC(=O)c2cccs2)cc1 returned Vif-A3G inh -3.0%, Vif-A3F inh 2.4%, MCF10A rereplic 6.8%, IL-1B inflam inh -0.9, SW480 rereplic 3.0% and Giardia killer 3.2.
For OCCNCc1cc(Br)ccc1OCc1ccc(Cl)cc1Cl the results were Vif-A3G inh -13.9%, Vif-A3F inh -2.5%, MCF10A rereplic inconclusive, IL-1B inflam inh inconclusive, SW480 rereplic inconclusive and Giardia killer -18.7.
`C[C@@H]1C(=O)N(S(=O)(=O)c2ccc([N+](=O)[O-])cc2)[C@H]1c1ccccc1` gave Vif-A3G inh 3.5% and Giardia killer 25.4.
For CCOC(=O)N1CCN(C(=O)COc2ccc3c(c2)C(=O)CC2(CCN(C(C)=O)CC2)O3)CC1 the results were Vif-A3G inh 0.3%, Vif-A3F inh 1.0%, MCF10A rereplic -3.5%, IL-1B inflam inh 6.6, SW480 rereplic -7.5% and Giardia killer -6.7.
For Cc1ccc2nc3c(cc(C(=O)NCC4CCCO4)c(=N)n3C(C)C)c(=O)n2c1 (centres undefined) the results were Vif-A3G inh 5.2% and Vif-A3F inh 2.4%.
Clc1ccc(N/N=C/c2cccnc2)cc1 was read as Vif-A3G inh -10.2%, Vif-A3F inh -2.1%, MCF10A rereplic inconclusive, IL-1B inflam inh -62.4*, SW480 rereplic 11.0% and Giardia killer 31.6.
`Cc1cc(C)c2c(N)c(C(=O)NCc3ccco3)sc2n1` gave Vif-A3G inh 0.6%, Vif-A3F inh 7.9%, MCF10A rereplic 1.9%, IL-1B inflam inh -61.1*, SW480 rereplic -3.5% and Giardia killer -0.6.

Screening data deposited in PubChem BioAssay by National Center for Advancing Translational Sciences (NCATS).
